Laboratory results: PubChem BioAssay AID1619 (SRMLSC, 2009)
The campaign covered roughly 220,000 compounds. About 830 (0.38%) were called active.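 The calls were made as follows: active = compound inhibiting the enzyme by more than half at any dose during confirmatory dose-response retesting; inconclusive = strong single-dose inhibitors picked by rank but not retested; inactive = the rest.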 Not all results are given here. Measured potencies and affinities stand elsewhere.

Biological target: Leucine aminopeptidase (Plasmodium falciparum (isolate 3D7)) (UniProt Q8IL11)
Sequence (Q8IL11 whole entry, looked up): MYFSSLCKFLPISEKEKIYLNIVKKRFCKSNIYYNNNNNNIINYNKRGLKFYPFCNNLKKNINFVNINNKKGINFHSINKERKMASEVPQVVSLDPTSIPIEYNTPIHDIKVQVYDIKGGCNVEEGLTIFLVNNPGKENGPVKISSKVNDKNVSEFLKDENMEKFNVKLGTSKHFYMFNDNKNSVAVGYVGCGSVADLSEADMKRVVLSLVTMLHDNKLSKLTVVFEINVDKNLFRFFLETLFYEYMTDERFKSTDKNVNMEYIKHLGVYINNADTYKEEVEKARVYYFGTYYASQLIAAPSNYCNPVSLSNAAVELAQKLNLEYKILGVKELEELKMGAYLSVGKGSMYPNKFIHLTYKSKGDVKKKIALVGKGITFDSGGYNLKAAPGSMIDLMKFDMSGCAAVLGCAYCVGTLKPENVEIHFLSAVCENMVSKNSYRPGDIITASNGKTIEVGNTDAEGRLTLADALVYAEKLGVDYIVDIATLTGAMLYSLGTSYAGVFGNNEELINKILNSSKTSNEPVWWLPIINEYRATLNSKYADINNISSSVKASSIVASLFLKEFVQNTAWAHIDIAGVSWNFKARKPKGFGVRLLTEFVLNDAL
Experiment: P. falciparum M17LAP inhibitors, primary screen, biochemical, fluorogenic H-Leu-NHMec substrate, 1536-well (AID 1619);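 also: plate controls were full reaction with DMSO carrier for no effect and no enzyme background for full effect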
Conditions: recombinant M17LAP, H-Leu-NHMec fluorogenic kinetic assay; at 30 µM; active compounds read high

inhibition, inactive:
O=C(CSc1nnc2sc3ccccc3n12)c1ccco1 -1.98%
O=C(CC1SC(=NCCc2ccccc2)N(/N=C/c2cccs2)C1=O)Nc1ccc(Cl)cc1 (stereo not drawn) -1.78%
c1ccc2c(-c3cc(C4CCNCC4)[nH]n3)cccc2c1 -3.07%
CCCc1cc(C(=O)NCc2ccco2)no1 -5.04%
COc1ccccc1CC(=O)NNC(=O)c1cccs1 -2.69%
O=C(CSc1nccc(=O)[nH]1)N1CCN(c2ccccc2)CC1 5.66%
CCOC(=O)COc1ccc(S(=O)(=O)Nc2ccc3c(c2)OCCO3)cc1 2.78%
Cc1cc(=O)[nH]c(SCC(=O)Nc2ccc(C(=O)O)cc2)n1 8.39%
COc1ccc2nc(NC(=O)CSc3nccc(C)n3)sc2c1 1.42%
COc1ccc(NC(=O)CSc2nc(C)cc(C(F)(F)F)n2)cc1 19%
COC(=O)c1ccc(NC(=O)CSc2nc(C)cc(=O)[nH]2)cc1 35.4%
COc1ccc(NC(=O)CSc2nc(C)cc(C)n2)cc1 44%
Cn1c(SCC(=O)Nc2ccc(Br)cc2)nc(O)cc1=O 10.4%
Cc1cc(C)nc(NC(=O)CSc2nccc(C)n2)n1 5.87%
Cc1ccc(NC(=O)CSc2nc(O)cc(=O)n2C)cc1 7.3%
Cc1cc(C)n(-c2nnc(C)n2N)n1 1.79%
COc1ccc(-c2ccn(-c3cccc(F)n3)n2)cc1 10.6%
O=C(N/N=C/c1ccc2c(c1)OCO2)C(=O)Nc1ccccc1 5.86%
CC(=O)c1ccccc1OCCn1nnc(-c2ccc(C)cc2)n1 12.1%
CCCOc1ccc(-c2c(C(=O)N/N=C/c3ccc(C)cc3)nnn2-c2nonc2N)cc1 -4.98%
CCOC(=O)C1=C(Nc2ccc(C)cc2)CC(C)(O)C(C(=O)OCC)C1c1ccccc1 (stereo not drawn) 0.02%
Cc1cc(C)nc(N2CCC(C(=O)Nc3nnc(C)s3)CC2)n1 1.03%
CC(C)(C)Nc1nc2cc([N+](=O)[O-])ccc2o1 2.86%
COc1ccc(NC(=O)CSc2c(C)n[nH]c2C)cc1 21.7%
CCN(CC)c1ccc(NC(=O)CSc2nnc3nc(C)cc(C)n23)cc1 45.5%
COc1ccc(NC(=O)CSc2ccc(C)cc2)cc1 -1.37%
Cc1nn(-c2nnc(C)c(=O)[nH]2)c(C)c1SCC(=O)Nc1ccc(C(C)C)cc1 63.3%
Cc1cc(C)nc(SCC(=O)Nc2ccc(N3CCOCC3)cc2)n1 24.8%
Cc1nn(-c2nnc(C)c(=O)[nH]2)c(C)c1SCC(=O)Nc1ccc(F)cc1 46.2%
COc1ccc(Cc2nn3c(-c4ccccc4OC)nnc3s2)cc1 18.6%
CC1=CC(C)(C)n2c(O)c(N=N)c3c(C)c(C)cc1c32 14.8%
Cc1c(C(=O)NCCSCc2ccccc2Cl)cccc1[N+](=O)[O-] 4.93%
CCOc1ccc(NC(=O)Nc2cc(-c3ccccc3)sc2C(=O)OC)cc1 -2.36%
Cc1cc(C)nc(SCC(=O)Nc2ncc3c(n2)CCCC3=O)n1 -1.93%
Cc1nn(C)cc1CN(C)C(=O)c1nn2c(c1Cl)NC(c1cccs1)CC2C(F)(F)F (stereo not drawn) 11.7%
CC(C)(C)C(=O)N1CCC(O)(CS(=O)(=O)Cc2ccccc2Cl)CC1 13.8%
Cc1ccc(-n2c(SCC(=O)N3CCCc4ccccc43)nnc2-c2cccnc2)c(C)c1 7.68%
Cc1ccc(-n2c(SCC(N)=O)nnc2-c2cccnc2)c(C)c1 1.98%
Cc1cccc(C)c1NC(=S)N1CCC(c2ccccc2)C1 (stereo not drawn) 2.96%
O=c1nc(-c2ccccc2)c2cc(Cl)ccc2[nH]1 3.02%
COc1ccc(/C=C2\CCCC3C2=NN(C(=O)c2scnc2C)C3c2ccc(OC)c(OC)c2)cc1OC (stereo not drawn) -6.36%
Nc1nc2ncc(C(=O)c3cc(F)ccc3O)cc2s1 12.6%
Cc1[nH]nc2ncc(C(=O)c3cc(F)ccc3O)cc12 9.66%
CS(=O)(=O)Nc1nnc(Cc2ccccc2)s1 9.67%
CCCn1c(NCc2cccc(OC)c2O)nc2ccccc21 -4.67%
COc1cc(/C=N/n2c(C)n[nH]c2=S)ccc1OCc1ccc(F)cc1 -2.61%
CC(C)(C)OC(=O)N1CCCC1C(=O)O (stereo not drawn) -3.69%
O=C(Cn1cnc2ccccc2c1=O)c1c[nH]c2ccccc12 11.6%
CC(=O)Nc1ccc2oc(C)nc2c1 0.35%
CCOc1ccc(NC(=O)c2ccc3nccnc3c2)cc1 -3.72%
Cc1nc2cc(NC(=O)Nc3ccc(Br)cc3)ccc2o1 -1.6%
CCc1ccc(NC(=O)Nc2cccs2)cc1 38.6%
COc1ccc(NC(=O)Nc2ccc3nccnc3c2)cc1 37.8%
Cc1ccc(NC(=O)Nc2cccs2)cc1 22.4%
CCn1c(=O)c(C(=O)NCc2cccnc2)c(O)c2ccccc21 2%
CS(=O)(=O)N1N=C(c2ccco2)CC1c1ccccc1Cl (stereo not drawn) 5.77%
CN(C(=O)CSc1nc(-c2ccccc2)c(-c2ccccc2)o1)C1CCS(=O)(=O)C1 (stereo not drawn) 5.76%
NC(=O)c1c(-c2ccc(Cl)cc2Cl)csc1NC(=O)Cc1ccccc1 6.81%
CC(=O)Nc1ccc(NC(=O)CSc2nnc(-c3ccccc3)n2Cc2ccc3c(c2)OCO3)cc1 5.97%
COC(=O)c1[nH]c2c(c1C)C(=O)CCC2 6.36%
CCN1C(=O)/C(=C2\C=Cc3cc(C)ccc3N2CC)OC1=S 1.65%
CCOc1cc(/C=C2\C(=O)N(CCC#N)N=C2C)ccc1OCC(N)=O 4.75%
CC1=NN(Cc2ccccc2)C(=O)/C1=C\c1ccc(N(C)C)cc1 3.83%
CC1=C(C(=O)OC(C)C)C(c2cn(-c3ccccc3)nc2-c2cccs2)NC(=O)N1 (stereo not drawn) 2.02%
COc1ccccc1C(=O)N1CCN(Cc2nc3cc([N+](=O)[O-])ccc3n2C)CC1 6.22%
Cc1cc(S(=O)(=O)Nc2cccc(Cl)c2)c(C)s1 4.03%
COc1cccc(NS(=O)(=O)c2cc(C)sc2C)c1 11.3%
CC(=O)Nc1ccc(C2=NN(C)C(=NCc3ccccc3)SC2)cc1 -2.31%
N=c1n(Cc2ccc(Cl)cc2)c2ccccc2n1CC(O)COc1ccccc1 (stereo not drawn) 6.49%
COc1ccc(C(=O)N/N=C(\C)c2ccc3c(c2)C2C=CCC2C(c2ccccc2)N3)cc1 (stereo not drawn) 20.2%
Cc1c(Cl)cccc1NS(=O)(=O)c1ccc2c(c1)C1C=CCC1C(c1ccc(C(=O)O)cc1)N2 (stereo not drawn) 47.6%
COc1ccc(N2C(=O)C3CCCN3C2c2ccc(C)cc2)cc1Cl (stereo not drawn) -8.88%
CSCCC(NS(=O)(=O)c1ccc2ccccc2c1)C(=O)O (stereo not drawn) 12.2%
CSCCC(NS(=O)(=O)c1ccc(Cl)c(Cl)c1)C(=O)O (stereo not drawn) -4.93%
O=C(NCCn1cc(SCc2ccc(F)cc2)c2ccccc21)c1ccccc1F 12.4%
O=C(O)c1cccc(Cn2c(Cl)c(/C=N/NC(=O)c3ccccc3O)sc2=O)c1 35.2%
COc1ccc(C(=O)N/N=C/c2sc(=O)n(Cc3cccc(C(=O)O)c3)c2Cl)cc1 43.6%
O=C(O)c1cccc(Cn2c(Cl)c(/C=N/NC(=O)c3ccc(O)cc3)sc2=O)c1 53.6%
O=C(O)c1cccc(Cn2c(Cl)c(/C=N/NC(=O)c3cc4ccccc4cc3O)sc2=O)c1 -0.68%
O=C(O)c1cccc(Cn2c(Cl)c(/C=N/NC(=O)c3cccc(O)c3)sc2=O)c1 34%
COC(=O)c1cccc(Cn2c(Cl)c(/C=N/NC(=O)c3ccccc3Cl)sc2=O)c1 13.4%
COC(=O)/C(=N/Nc1cccc(C)c1)N1CCCc2ccccc21 1.03%
Oc1ccc(CCc2n[nH]c(=S)n2-c2ccc(F)cc2)cc1 -8.27%
COc1ccc(N2C(=O)CC(Sc3n[nH]c(-c4ccccc4)n3)C2=O)cc1 (stereo not drawn) 16.4%
CCOC(=O)CN1C(=O)C(Sc2n[nH]c(-c3ccccc3)n2)CCc2ccccc21 (stereo not drawn) 16.8%
CCOc1ccccc1N1C(=O)CC(Sc2ncccc2C(=O)O)C1=O (stereo not drawn) 17.5%
COc1ccc(N2C(=O)CC(Sc3n[nH]c(-c4ccc(C)cc4)n3)C2=O)cc1 (stereo not drawn) 51.7%
COc1cc2ncnc(NCc3ccccc3)c2cc1OC 14.9%
O=S(=O)(c1cccs1)N1CN(Cc2ccccc2)c2nc3ccccc3nc21 -4.62%
CCC(=O)NCc1csc(-c2cccs2)n1 -3.47%
O=C(Nc1cc(N2CCOCC2)ncn1)NC1(C(F)(F)F)Oc2ccccc2O1 5.1%
O=C(NCCN1CCOCC1)NC1(C(F)(F)F)Oc2ccc(Cl)cc2O1 (stereo not drawn) 28.4%
Cn1nc(C(F)(F)F)c(-c2ccc(F)cc2)c1NC(=O)c1cccnc1 -2.14%
COc1ccc(/C=C2\NC(=O)C(C=NCc3ccccc3)=C2O)cc1 0.26%
COc1ccc(-c2nnc(SCC(=O)NCCc3ccccc3)o2)cc1 -10.2%
CCc1ccc(C(=O)CSc2nc3ccccc3c(=O)[nH]2)cc1 -2.74%
Cc1ccc(C(=O)CSc2nnc(C)s2)cc1 -0.76%
Cc1cc(C)nc(SCC(=O)OCN2C(=O)c3ccccc3C2=O)n1 8.29%
Cc1ccc(C(=O)CSc2nc(C)cc(=O)[nH]2)cc1 9.23%
Cn1cnnc1SCC(=O)OCN1C(=O)c2ccccc2C1=O 3.47%
Cc1ccc(NC(=O)CSc2nnc(CCC(=O)O)c(=O)[nH]2)cc1 13.7%
CCCn1c(SCC(=O)c2ccc(CC)cc2)n[nH]c1=O 26.6%
CC(=O)Nc1ccc(NC(=O)CSc2ccc(C)cc2)cc1 -3.31%
